Assay results: PubChem BioAssay
Calls of active or inactive are those of the source.

Legend:
Albumin (Bos taurus) = Albumin (Bos taurus) (UniProt P02769); assay: compounds binding labelled BSA control protein – biochemical, small-molecule microarray, Alexa647 label, 635/667 nm fluorescence, artefact control for SMM control protein annotation, profiling panel (AID 1118); settings: BSA-A647 binding, fluorescence 635 nm, higher = more signal;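 note: score merges 667 nm emission intensity and signal-to-noise per printed compound spot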
Sequence of Albumin (Bos taurus) (P02769 whole entry, looked up): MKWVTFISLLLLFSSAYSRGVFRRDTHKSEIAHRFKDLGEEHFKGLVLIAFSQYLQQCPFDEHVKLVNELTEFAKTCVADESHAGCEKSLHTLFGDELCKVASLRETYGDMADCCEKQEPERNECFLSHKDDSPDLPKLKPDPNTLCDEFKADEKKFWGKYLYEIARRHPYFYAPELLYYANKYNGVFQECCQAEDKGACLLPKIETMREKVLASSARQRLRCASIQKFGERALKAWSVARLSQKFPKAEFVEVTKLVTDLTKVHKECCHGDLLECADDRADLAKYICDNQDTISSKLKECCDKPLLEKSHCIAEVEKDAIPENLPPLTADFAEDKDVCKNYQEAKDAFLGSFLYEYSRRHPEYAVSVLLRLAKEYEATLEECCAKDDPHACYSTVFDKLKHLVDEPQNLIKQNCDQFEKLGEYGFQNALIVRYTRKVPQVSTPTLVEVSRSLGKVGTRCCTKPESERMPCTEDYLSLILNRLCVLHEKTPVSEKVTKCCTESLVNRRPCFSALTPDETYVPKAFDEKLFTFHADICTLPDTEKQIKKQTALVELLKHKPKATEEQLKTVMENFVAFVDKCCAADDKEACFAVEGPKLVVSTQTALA

[1] = probe aXIP binding to arrayed compounds – biochemical, NeuroSMM set, 635/667 nm fluorescence, primary screen (AID 1119); settings: small-molecule microarray, higher = more signal, called active from +8 up or from −8 down;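 note: probe is the protein aXip251-270 applied at 1 µg/mL to compound-printed slides; binding of probe to printed compounds measured as 667 nm fluorescence plus signal to noise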
[2] = probe aNOTCH3 binding on compound microarray – biochemical, small-molecule microarray, 635/667 nm fluorescence, primary screen (AID 1120); settings: higher = more signal;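 note: probe is a biotin-tagged antibody raised against NOTCH3 rather than NOTCH3 protein; score merges spot fluorescence near 667 nm with spot signal to noise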
[3] = probe aNOTCH2 binding on compound microarray – biochemical, small-molecule microarray, 635/667 nm fluorescence, primary screen (AID 1121); settings: higher = more signal;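 note: score merges feature fluorescence read at 667 nm with its signal to noise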
[4] = biological target: Carbonic anhydrase 2 (Homo sapiens) (UniProt P00918); assay: compounds binding carbonic anhydrase 2 – biochemical, small-molecule microarray, Alexa647-labelled CAII, profiling panel (AID 1122); settings: CAII-A647 binding fluorescence, higher = more signal
[5] = COS7 lysate on small-molecule microarray, probe aHis, 635 nm (AID 1123); settings: COS7 cell lysate, fluorescence, higher = more signal;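 note: z-score combines 667nm fluorescence intensity with signal-to-noise per printed compound spot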
[6] = probe aLAP1 signal on lysate-treated microarray – cell lysate, small-molecule microarray, COS7 lysate, primary screen (AID 1124); settings: probe aLAP1, fluorescence, higher = more signal;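 note: lysate comes from COS7 cells expressing LAP1 and is applied at 0.3 µg/mL; score merges spot fluorescence near 667 nm with signal-to-noise over triplicate slides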
Sam68 (KHDRBS1) = assay: compounds binding KHDRBS1 protein – biochemical, small-molecule microarray, 635 nm fluorescence, primary screen (AID 1125); settings: higher = more signal;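 note: score merges 667 nm channel intensity with signal to noise over triplicate slides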
[7] = tested on: Chordin-like protein 2 (CHRDL2); assay: compounds binding chordin-like 2 – biochemical, small-molecule microarray, 635 nm fluorescence, primary screen (AID 1126); settings: fluorescence 635 nm, higher = more signal;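 note: printed compound slides probed with Chrdl2 protein at 4 µg/mL for 1 h at 4 C; score merges 667 nm emission intensity with signal to noise over three replicate slides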
[8] = biological target: Concanavalin-A (Canavalia ensiformis) (UniProt P02866); assay: compounds binding concanavalin A lectin – biochemical, small-molecule microarray, Alexa647 label, 635 nm, artefact control for SMM control protein annotation, primary screen (AID 1127); settings: ConA-A647 binding fluorescence, higher = more signal;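 note: z combines 667 nm emission intensity with signal-to-noise across three replicate slides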
Sequence of Concanavalin-A (Canavalia ensiformis) (P02866 whole entry, looked up): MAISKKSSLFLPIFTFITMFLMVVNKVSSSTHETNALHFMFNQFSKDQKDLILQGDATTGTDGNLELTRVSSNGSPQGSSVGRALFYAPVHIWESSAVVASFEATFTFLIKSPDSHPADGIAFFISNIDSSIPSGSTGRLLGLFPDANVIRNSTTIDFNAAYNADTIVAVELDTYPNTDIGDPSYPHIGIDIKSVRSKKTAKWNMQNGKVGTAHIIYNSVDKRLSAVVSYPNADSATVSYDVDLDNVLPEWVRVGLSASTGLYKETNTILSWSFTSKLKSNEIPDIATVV

[9] = compounds binding Alexa647 anti-His antibody – biochemical, small-molecule microarray, 635 nm fluorescence, artefact control for SMM control protein annotation, primary screen (AID 1128); settings: higher = more signal;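 note: score merges feature fluorescence with signal-to-noise for each printed compound spot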
[10] = tested on: Human papillomavirus type 1a E7 protein (residues 1-88); assay: HPV1a E7 small-molecule binders, primary screen, biochemical, small-molecule microarray, residues 1-88, 635 nm (AID 1129); settings: small-molecule microarray binding, fluorescence 635 nm; higher = more signal
[11] = biological target: Focal adhesion kinase 1 (Homo sapiens) (UniProt Q05397); assay: PTK2 protein binding on printed compound slides – biochemical, small-molecule microarray, 635/667 nm fluorescence, BSA, DTT, primary screen (AID 1130); settings: 635 nm fluorescence, higher = more signal;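 note: composite of spot emission at 667 nm and signal to noise over triplicate slides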
Sequence of Focal adhesion kinase 1 (Homo sapiens) (Q05397 whole entry, looked up): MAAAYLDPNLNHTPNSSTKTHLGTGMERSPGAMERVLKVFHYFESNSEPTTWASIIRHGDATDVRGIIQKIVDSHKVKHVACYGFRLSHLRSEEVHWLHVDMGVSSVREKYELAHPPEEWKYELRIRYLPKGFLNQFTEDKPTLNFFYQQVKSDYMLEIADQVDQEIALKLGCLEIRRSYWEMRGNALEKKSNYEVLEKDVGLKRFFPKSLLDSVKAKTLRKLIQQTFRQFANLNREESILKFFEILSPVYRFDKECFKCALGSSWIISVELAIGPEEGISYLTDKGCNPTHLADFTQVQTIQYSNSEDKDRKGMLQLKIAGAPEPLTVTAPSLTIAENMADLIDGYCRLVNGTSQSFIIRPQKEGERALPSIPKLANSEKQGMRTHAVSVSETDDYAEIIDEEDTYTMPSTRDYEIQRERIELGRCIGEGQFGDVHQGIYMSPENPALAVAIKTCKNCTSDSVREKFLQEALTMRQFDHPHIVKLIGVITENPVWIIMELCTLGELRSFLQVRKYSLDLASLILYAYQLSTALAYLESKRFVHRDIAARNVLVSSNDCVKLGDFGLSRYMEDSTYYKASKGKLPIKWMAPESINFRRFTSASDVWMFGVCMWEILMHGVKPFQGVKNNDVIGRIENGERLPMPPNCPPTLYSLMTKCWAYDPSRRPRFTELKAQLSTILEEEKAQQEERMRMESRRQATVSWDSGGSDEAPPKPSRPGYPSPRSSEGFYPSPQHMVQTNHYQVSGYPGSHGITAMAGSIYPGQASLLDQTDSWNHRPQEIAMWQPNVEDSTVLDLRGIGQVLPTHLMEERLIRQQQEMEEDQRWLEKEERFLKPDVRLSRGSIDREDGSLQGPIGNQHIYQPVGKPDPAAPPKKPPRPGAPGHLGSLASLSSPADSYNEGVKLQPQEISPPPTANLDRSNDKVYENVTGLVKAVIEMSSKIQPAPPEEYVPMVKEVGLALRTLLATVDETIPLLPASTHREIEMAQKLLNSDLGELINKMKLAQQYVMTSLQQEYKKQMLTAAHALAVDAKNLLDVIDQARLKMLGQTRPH

[12] = tested on: Fibrinogen (Alexa647-labelled); assay: Alexa647-fibrinogen binding to printed small molecules – biochemical, small-molecule microarray, 635/667 nm fluorescence, artefact control for SMM control-protein annotation, profiling panel (AID 1131); settings: fibrinogen-A647 binding fluorescence, higher = more signal;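 note: z-score merges 667 nm fluorescence with per-spot signal-to-noise over triplicate slides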
[13] = biological target: Follistatin (Homo sapiens) (UniProt P19883); assay: FST protein binding to printed compounds – biochemical, small-molecule microarray, 635/667 nm fluorescence, primary screen (AID 1132); settings: 635 nm fluorescence, higher = more signal
Sequence of Follistatin (Homo sapiens) (P19883 whole entry, looked up): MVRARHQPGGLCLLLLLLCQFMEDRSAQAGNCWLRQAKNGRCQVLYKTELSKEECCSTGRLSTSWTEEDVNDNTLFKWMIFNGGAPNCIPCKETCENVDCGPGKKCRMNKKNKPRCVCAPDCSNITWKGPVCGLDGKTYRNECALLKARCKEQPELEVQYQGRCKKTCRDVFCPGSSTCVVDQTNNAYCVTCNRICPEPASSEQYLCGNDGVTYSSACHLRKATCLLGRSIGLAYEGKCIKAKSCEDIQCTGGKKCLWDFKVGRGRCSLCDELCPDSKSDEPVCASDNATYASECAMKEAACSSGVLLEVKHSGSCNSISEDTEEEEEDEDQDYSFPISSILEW

[14] = biological target: Fibroblast growth factor 2 (Homo sapiens) (UniProt P09038); assay: basic fibroblast growth factor binding to printed compounds – biochemical, small-molecule microarray, 635/667 nm fluorescence, primary screen (AID 1133); settings: FGF2, fluorescence 635/667, higher = more signal
Sequence of Fibroblast growth factor 2 (Homo sapiens) (P09038 whole entry, looked up): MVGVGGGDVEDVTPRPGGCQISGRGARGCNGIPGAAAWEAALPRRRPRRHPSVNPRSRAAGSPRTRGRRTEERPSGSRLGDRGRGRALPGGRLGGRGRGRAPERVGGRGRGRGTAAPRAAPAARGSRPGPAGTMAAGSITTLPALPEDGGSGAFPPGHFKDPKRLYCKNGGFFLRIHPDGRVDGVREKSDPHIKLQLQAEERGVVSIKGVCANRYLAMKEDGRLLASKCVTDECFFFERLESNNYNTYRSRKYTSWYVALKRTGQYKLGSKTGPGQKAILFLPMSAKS

[15] = JC-1 mitochondrial potential readout, lung cancer cells – cell-based, A549, JC-1 fluorescence, basal, 24 h, 100 nL, profiling panel (AID 1138); settings: higher = more signal;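 note: A549 lung adenocarcinoma cells under basal conditions with no added stimulus; test concentration not given here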
Lefty1 = Lefty1 protein binding to printed compounds – biochemical, small-molecule microarray, 635/667 nm fluorescence, primary screen (AID 1139); settings: fluorescence 635/667, higher = more signal
[16] = tested on: wheat germ agglutinin (Triticum aestivum), Alexa647-labelled; assay: Alexa647-WGA lectin binding to printed small molecules – biochemical, small-molecule microarray, 635/667 nm fluorescence, artefact control for SMM control-protein annotation, profiling panel (AID 1140); settings: WGA-A647 binding, 635 nm fluorescence, higher = more signal;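 note: score merges 667 nm feature emission with signal to noise over triplicate slides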
[17] = biological target: Luciferin 4-monooxygenase (Photinus pyralis) (UniProt P08659); assay: inhibition of purified Photinus pyralis luciferase – biochemical, luminescence, purified enzyme, 2006 set, primary screen (AID 1141); settings: purified firefly luciferase, SteadyGlo luminescence, 30 min; higher = more signal, called active from +8 up or from −8 down;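 note: cell-free assay with purified firefly luciferase at 100 ng per well in PBS; test concentration not given here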
Sequence of Luciferin 4-monooxygenase (Photinus pyralis) (P08659 whole entry, looked up): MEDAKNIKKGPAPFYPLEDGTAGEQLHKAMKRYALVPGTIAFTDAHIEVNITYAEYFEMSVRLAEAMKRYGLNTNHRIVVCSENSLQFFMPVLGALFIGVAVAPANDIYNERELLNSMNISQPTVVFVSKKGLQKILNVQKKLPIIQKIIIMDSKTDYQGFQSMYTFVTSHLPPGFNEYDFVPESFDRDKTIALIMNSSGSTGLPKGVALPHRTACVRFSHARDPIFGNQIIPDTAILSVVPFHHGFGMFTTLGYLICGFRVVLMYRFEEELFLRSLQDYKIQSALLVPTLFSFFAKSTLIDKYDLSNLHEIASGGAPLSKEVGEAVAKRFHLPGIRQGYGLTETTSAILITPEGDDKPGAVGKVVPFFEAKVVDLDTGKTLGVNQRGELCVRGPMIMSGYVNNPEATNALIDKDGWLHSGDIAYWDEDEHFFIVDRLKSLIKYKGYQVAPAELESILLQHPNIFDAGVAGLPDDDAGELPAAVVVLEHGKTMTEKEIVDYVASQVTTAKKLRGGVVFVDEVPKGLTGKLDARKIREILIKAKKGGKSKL

Row | Structure (SMILES) | composite z-score (Albumin (Bos taurus)) | composite Z-score [1] | composite z-score [2] | composite z-score [3] | composite z-score [4] | composite z-score [5] | composite z-score [6] | composite z-score (Sam68 (KHDRBS1)) | composite z-score [7] | composite z-score [8] | composite z-score [9] | composite z-score [10] | composite z-score [11] | composite z-score [12] | composite z-score [13] | composite z-score [14] | z-score [15] | composite z-score (Lefty1) | composite z-score [16] | z-score [17]
1 | COC(=O)[C@H](C)NC(=O)CCC1CC(OC(=O)NCc2ccc3c(c2)OCO3)CC2(CCCC(COC(=O)NCCC(C)C)O2)O1 (stereo not given in full) | 0.492 | -0.436 (inactive) | 0.0488 | -0.114 | 0.226 | 0.891 | -0.308 | 1.31 | 0.0784 | 0.0667 | 0.363 | 0.63 | 0.73 | 0.87 | 0.831 | 0.531 | -0.822 | 1.25 | 0.0551 | 0.977 (inactive)
2 | O=C1C2=CC[C@H]3C(=O)N(C[C@@H]4CCCO4)C(=O)[C@H]3[C@H]2[C@H](O)[C@@H]2O[C@H]12 | 0.335 | -0.275 (inactive) | -0.183 | -0.0928 | -0.145 | -0.534 | -0.246 | 0.244 | 0.362 | 0.397 | 0.286 | 0.611 | 0.146 | -0.0182 | 0.0235 | 0.0043 | 0.982 | 0.233 | -0.153 | -0.518 (inactive)
3 | CC(=O)OC[C@H]1O[C@H](CC=NOC(C)CN2CCCCc3nc(C)c(C)cc32)C=C[C@@H]1OC(C)=O (stereo not given in full) | 0.486 | -1.11 (inactive) | 0.678 | 0.0312 | 0.0236 | 0.511 | 0.333 | 1.31 | 1.33 | 0.902 | 0.544 | 0.819 | 0.0336 | 0.495 | 1.23 | 0.773 | -0.683 | 1.55 | 0.73 | 1.46 (inactive)
4 | CC(C)=NOC(C)CN1CCCCc2nc(C)c(C)cc21 (stereo not given) | 0.673 | 0.761 (inactive) | 0.169 | -0.0859 | 0.418 | 0.951 | 0.045 | 0.313 | 0.732 | 0.109 | 0.734 | -0.368 | -0.368 | 0.755 | 0.886 | 0.234 | 0.23 | 0.603 | -0.0583 | -0.327 (inactive)
5 | CC(CCC(=O)OC[C@H]1O[C@H](C#Cc2ccccc2)C=C[C@@H]1Oc1ccc(C)cc1)=NO[C@@H](C)c1cc(-c2c(C)cc(C)cc2C)no1 | 0.363 | -0.61 (inactive) | -0.272 | -0.14 | -0.0955 | 0.0007 | 0.173 | -0.42 | -0.872 | -0.214 | 0.888 | -1.49 | -0.0556 | 0.709 | -0.921 | -0.977 | -0.00541 | -0.589 | 0.848 | 0.0957 (inactive)
6 | O=C1[C@H]2CCn3c(=O)n(-c4ccccc4)c(=O)n3[C@H]2[C@H](O)[C@@H]2O[C@H]12 | 0.0407 | -0.916 (inactive) | -0.177 | -0.0651 | 0.0463 | 0.178 | -0.34 | -0.319 | 0.37 | 0.218 | -0.0114 | 0.301 | -0.339 | 0.418 | -0.0705 | 0.127 | 0.718 | 0.278 | 0.465 | 0.0786 (inactive)
7 | CCCNC(=O)OC[C@H]1O[C@H](CCON=C[C@@H](NS(=O)(=O)c2ccc(C)cc2)[C@H](C)C=CCC(=O)OC)C=C[C@@H]1Oc1ccc(OC)cc1 | -0.413 | -0.385 (inactive) | 0.0961 | -0.0158 | -0.437 | -0.192 | -0.0407 | 0.0713 | 0.16 | -1.46 | -0.114 | 0.136 | 0.459 | 0.0865 | -0.0546 | -0.102 | 0.188 | 0.0275 | 0.391 | -0.21 (inactive)
8 | O=C1C[C@@H](O)[C@@H](O)[C@@H]2[C@@H]3C(=O)N(C4CCCCC4)C(=O)[C@@H]3CC[C@@H]12 | 0.337 | -0.228 (inactive) | -0.104 | -0.198 | 0.167 | 0.798 | -0.244 | 0.546 | 0.36 | 0.448 | 0.69 | 0.54 | -0.0599 | 0.705 | 0.373 | 0.134 | 0.457 | 0.66 | 0.282 | 0.137 (inactive)
9 | C[C@@H]1CC[C@H]2C(=O)O[C@@H](CN=[N+]=[N-])CN2[C@H]1c1ccc(Br)cc1 | 0.677 | -0.283 (inactive) | -0.0343 | -0.0287 | 0.236 | 1.02 | 0.373 | 1.12 | 0.526 | 1.07 | 2.89 | 1.15 | 0.694 | 0.952 | 0.515 | 0.376 | 0.285 | 0.506 | 0.829 | -1.59 (inactive)
10 | CC(C)(C)N1C(=O)[C@H]2[C@@H]3C(=CC[C@H]2C1=O)C(=O)[C@H]1O[C@H]1[C@H]3O | 0.0159 | 0.321 (inactive) | -0.0976 | -0.154 | -0.444 | -0.511 | -0.058 | -0.657 | 1.04 | -0.721 | 0.23 | -0.137 | -0.339 | -1.06 | 0.1 | -0.17 | -0.732 | -0.0815 | 0.844 | -2.65 (inactive)
11 | Cc1ccc2[nH]c3nc(CCCn4ccnc4-c4ccccc4)nnc3c2c1 | 0.414 | -0.375 (inactive) | 0.079 | -0.176 | 0.465 | 0.656 | 0.0559 | 1.05 | 0.763 | 1.1 | 0.663 | 1.08 | 0.0863 | 0.826 | 0.757 | 1.19 | 0.524 | 0.802 | 0.676 | 0.36 (inactive)
